# Screening results from PubChem.
# HP1b chromo inh = inhibitors of HP1-beta chromodomain binding to methylated histone tails; P83916; AlphaScreen HP1-beta / biotin-H3K9me3 peptide binding; Potency, µM (titrated, usually from 114 µM), inactives show at the top dose activity change, negative = inhibition, hits mostly inhibitors; hit rate 0.56% among 390,000; AID 540317; further: potency means the concentration at half of the fitted maximal effect; nearly all actives have a fitted effect of over 70% in size
#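 AlphaScreen: HP1-beta (50 nM) preformed 30 min with biotin-H3(1-18)K9me3 peptide (50 nM) in PBS pH 7.4, 0.01% Tween-20. Compound added for 30 min at RT, then streptavidin donor/nickel chelate acceptor beads (10 ug/mL) for 30 min.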
# KDM4E inh = blocks human JMJD2E demethylase activity. B2RXH2. JMJD2E catalytic domain, FDH-coupled NADH fluorescence (FDH is formaldehyde dehydrogenase). Potency, µM (titrated, usually from 57.1 µM), for inactives: top-dose activity change, negative = inhibition, hits mostly inhibitors. hit rate 1.6% among 230,000; active means well fitted inhibition curve with a large enough effect, not every such curve was filed as active; inconclusive means small, poorly fitted or top-dose-only effect, or another doubt; inactive means no such curve, though single readings can be large or run the other way;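 further: potency means the concentration at half of the fitted maximal effect; 0% = wells with enzyme and -100% = buffer wells without enzyme; nearly all actives have a fitted effect of over 50% in size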
# Target sequence (B2RXH2 1-337 limits assumed): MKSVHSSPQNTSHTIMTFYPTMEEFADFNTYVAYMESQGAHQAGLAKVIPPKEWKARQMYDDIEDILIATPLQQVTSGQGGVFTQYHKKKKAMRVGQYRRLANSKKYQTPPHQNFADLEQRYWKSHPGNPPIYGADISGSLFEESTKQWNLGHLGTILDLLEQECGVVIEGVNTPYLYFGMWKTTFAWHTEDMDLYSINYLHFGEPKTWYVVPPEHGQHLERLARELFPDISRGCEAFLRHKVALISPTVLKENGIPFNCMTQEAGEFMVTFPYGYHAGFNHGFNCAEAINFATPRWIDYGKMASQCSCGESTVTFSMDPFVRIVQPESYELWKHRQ
# L3MBTL1 block = inhibitors of human L3MBTL1 | Q9Y468 | AlphaScreen L3MBTL1–H3K9me1 peptide binding | Potency, µM (doses to about 57.1 µM), inactives show at the top dose activity, negative = inhibition, usual class: inhibitors | hit rate 0.66% among 230,000 | AID 485360; further: potency means the concentration at half of the fitted maximal effect; on the % scale 0 is the no-effect control and ±100 the full control effect; nearly all actives have a fitted effect of over 60% in size
#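 Displacement of a biotinylated histone H3(1-15) peptide monomethylated at Lys9 (75 nM) from L3MBTL1 (50 nM) was measured by AlphaScreen after a 30 min room-temperature compound incubation; cefsulodin titration served as intraplate control.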
# JMJD2A Tudor inh = blocks the human JMJD2A Tudor domain; AID 504339; hit rate 4.4% among 390,000; AlphaScreen JMJD2A-Tudor / H3K4me3 peptide binding; Potency, µM (doses to about 114 µM), for inactives: at the top dose activity change, negative = inhibition, hits mostly inhibitors; O75164; further: potency means the concentration at half of the fitted maximal effect; on the % scale 0 is the no-effect control and ±100 the full control effect; nearly all actives have a fitted effect of over 50% in size
# BAZ2B block = inhibitors of human BAZ2B bromodomain; Q9UIF8; AlphaScreen BAZ2B-H3K14Ac peptide displacement; Potency, µM (series often up to 114 µM), without a hit: at the highest dose activity change, negative = inhibition, actives largely listed as inhibitors; hit rate 4.4% among 360,000; further: potency means the concentration at half of the fitted maximal effect; on the % scale 0 is the no-effect control and ±100 the full control effect; nearly all actives have a fitted effect of over 60% in size
#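 AlphaScreen displacement of biotin-H3(5-23)K14Ac peptide (50 nM final) from BAZ2B (50 nM final) in PBS pH 7.4, 0.01% Tween-20; complex preformed 30 min RT, then compounds (top 110 uM) 30 min RT, beads 20 min dark.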
# PI5P4Ka inh = blocks human PI5P4K alpha kinase activity; P48426; PI5P4Kalpha enzyme, ADP-Glo luminescence, 60 min; hits give low values; max response, %; hit rate 1.2% among 330,000; active means max response of -50% or lower; inconclusive means between -30% and -50%; inactive means -30% or higher; further: value at the top dose of about 77 µM; on the % scale 0 is the no-effect control and ±100 the full control effect
# Target sequence (P48426 whole entry, looked up): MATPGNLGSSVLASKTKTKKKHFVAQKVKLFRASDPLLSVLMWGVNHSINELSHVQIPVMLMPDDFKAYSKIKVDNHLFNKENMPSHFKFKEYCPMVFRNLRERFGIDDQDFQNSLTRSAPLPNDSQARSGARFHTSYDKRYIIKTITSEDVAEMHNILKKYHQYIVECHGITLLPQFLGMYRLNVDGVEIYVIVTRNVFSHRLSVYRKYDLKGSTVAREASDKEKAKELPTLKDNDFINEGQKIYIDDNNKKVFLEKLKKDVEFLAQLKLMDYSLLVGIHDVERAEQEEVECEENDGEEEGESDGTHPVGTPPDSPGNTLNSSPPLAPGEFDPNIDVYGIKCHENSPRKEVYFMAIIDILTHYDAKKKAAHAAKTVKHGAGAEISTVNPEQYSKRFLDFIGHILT
#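 ADP-Glo luminescence end-point read after a 60 min room-temperature kinase reaction of PI5P4Kalpha plus substrate, initiated with ATP at 5 microM final. Buffer: 0.038 M HEPES pH 7.4, EGTA, 0.1% CHAPS, 5% DMSO.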
# Active calls of the source: *; ? = inconclusive; · = no result shown; [ ] = dose if it differs, or a comment. Compounds with a hit are over-represented: about 5.7% of the library has one in this group of screens. Unless noted, the call rests on the fitted dose curve; in most records, active means well fitted inhibition curve with a large enough effect; inconclusive means small, poorly fitted or top-dose-only effect; inactive means no such curve, though single readings can be large or run the other way.
SMILES,HP1b chromo inh,KDM4E inh,L3MBTL1 block,JMJD2A Tudor inh,BAZ2B block,PI5P4Ka inh
COc1ccc(NC(=O)N2CCC(n3nnc4cc(C)ccc43)CC2)cc1,27.7%,4.3%,-1.0%,-6.3%[57.1 µM],6.0%,-3.1
Cc1ccc(C)c(-n2c(-c3ccncc3)n[nH]c2=S)c1,27.3%,2.9%,·,11.2µM*,-20.2%,-0.1
CN(C)c1ccc(-n2cccc2)cc1,22.4µM*,?,?,20µM*,22.4µM*,0.7
NC(=S)NNC(=S)Nc1ccccc1,?,-13.2%,-2.8%,-26.5%,-16.4%,-70.2*
COc1ccc(N2CCN(CC(O)COc3cc(C)ccc3C)CC2)cc1 (configuration not stated),19.6%,·,·,-33.5%,?,5.2
Cc1ccc(-c2cn(-c3ccccc3)c(SCC(N)=O)n2)cc1C,-22.1%,10.2%,-4.7%,?,50.1µM*,8.7
O=C(Nc1c(C(=O)N2CCN(c3ccccc3)CC2)oc2ccccc12)c1ccco1,1.8%,·,·,?,?,·
O=C(COc1cccnc1[N+](=O)[O-])c1ccc(Cl)s1,?,14.1µM*,?,39.8µM*,39.8µM*,-85.9*
CC1=NN(c2ccccc2)C(=O)C1/C=C1\NC(=S)NC1=O (configuration not stated),?,?,·,56.2µM*,?,-73.6*
O=C1C(=O)N(c2nccs2)C(c2ccccc2F)/C1=C(\O)c1ccc2c(c1)OCCO2 (configuration not stated),0.0%,·,·,?,50.1µM*,-11.1
CC(=N\NC(=O)c1ccccc1)/C(=N/O)C(=O)Nc1ccccc1,47.1%,·,·,-10.3%,56.2µM*,1.5
O=c1ccc(=O)n(-c2ccccc2)[nH]1,?,-0.5%,9.3%,79.4µM*,-1.2%,-8.2
CCOc1ccc(CNC(=O)c2cnc(SC)nc2C)cc1,20.8%,·,·,-4.0%,1.9%,·
CCN1/C(=C/c2ccc3cc(C)cc(C)c3[n+]2CC)Sc2cc(C)ccc21,?,?,-1.8%,15.8µM*,?,?
CCC12CN3CC(C)(CN(C1)C3c1c[nH]c3ccccc13)C2=O (configuration not stated),44.9%,·,·,-13.2%,-17.4%,·
CCC(=O)OCOc1ccc(/C=C2/CCC(CN(C)C)C2=O)cc1 (configuration not stated),?,·,·,89.1µM*,·,-14.3
O=c1oc2ccccc2c2c1C1O[C@](c3ccsc3)(Cc3ccccc31)O2,·,·,·,·,8.91µM*,·
Cc1ccc([N+](=O)[O-])cc1S(=O)(=O)Nc1ccc(C(=O)N(C)C)cc1,53.5%,-1.6%,1.6%,6.2%,-34.4%,1.1
COc1ccc(C2CC(=O)c3c(C)nc(N4CCN(C=O)CC4)nc3C2)c(OC)c1 (configuration not stated),22.0%,·,·,-21.3%,-35.9%,·
O=C(NCCc1ccccc1)c1ccc(=O)oc1,31.3%,-1.4%,·,-14.5%,-3.3%,-2.9
CCNC(=O)c1sc(=S)n(CC)c1N,-31.4%,-3.5%,2.5%,-16.7%,?,-0.8
Nc1nc(CN2CCN(c3ccccn3)CC2)nc(Nc2ccc(Cl)cc2)n1,13.2%,-26.2%,-28.1%,?,50.1µM*,-7.3
Cc1cc(-c2csc(NC(=O)c3ccc(S(=O)(=O)N(C)C)cc3)n2)c(C)n1-c1ccccc1,12.5%,28.2µM*,4.1%,-25.5%,-25.2%,1.0
S=C(NCCCc1cnc[nH]1)NCCCN(Cc1ccc(Cl)cc1)c1ccc(-c2ccccc2)cn1,?,·,·,50.1µM*,·,·
COc1ccc(N=C2C(=Nc3ccc(OC)cc3)N(c3ccc(OC)cc3)C(=S)N2c2ccccc2)cc1,?,-11.5%,·,?,2µM*,·
SMILES,HP1b chromo inh,KDM4E inh,L3MBTL1 block,JMJD2A Tudor inh,BAZ2B block,PI5P4Ka inh
COC(=O)c1ccc(C(=O)OCCCc2nc3ccc(N)cc3[nH]2)cc1,7.1%,3.5%,-2.0%,-28.2%,-11.1%,-7.7
CCC(=O)OC1(C)C(=O)C=C2C=C(c3ccc(C#N)cc3)OC=C2C1=O (configuration not stated),-19.8%,-5.9%,·,?,·,-67.7*
O=C1c2ccccc2C(=O)c2cc(N3CCCCC3)ccc21,?,·,·,12.6µM*,·,?
Cc1nn(C(C)c2n[nH]c(=S)n2-c2cccc(Cl)c2)c(C)c1[N+](=O)[O-] (configuration not stated),1.4%,2.7%,-10.8%[11.4 µM],?,7.0%,·
COc1ccccc1CNC(=O)C1CCCC1,11.1%,·,·,-4.9%,-16.5%,-3.7
CCOC(=O)C1CCCN(c2nc3c(S(=O)(=O)c4ccc(CC)cc4)nnn3c3ccsc23)C1 (configuration not stated),21.6%,·,·,-12.8%,-14.8%,·
COC(=O)c1c(N)sc(C(=O)NCCc2ccccc2)c1C,13.9%,·,-8.7%,-9.8%,-35.0%,-8.2
CCOc1ccc(CCNC(=O)COC(=O)/C=C/c2ccc(OCC#N)c(OC)c2)cc1OCC,27.3%,?,0.7%,1.0%,6.7%,-2.4
COc1ccc(Br)cc1/C=C(\C(=O)O)c1ccc(S(=O)(=O)N2CCCC2)s1,-10.4%,·,-26.7%,89.1µM*,·,-28.2
CSc1ccc(CNC(=O)c2ccc3c(c2)N(C)C(=O)C2CCCCN32)cc1 (configuration not stated),8.4%[57 µM],·,·,-24.0%,-20.7%,·
c1ccc(CCc2nc3ccccc3[nH]2)cc1,40.4%,4.1%,5.8%,-8.3%,0.6%,0.5
Cc1ccc(OCC(=O)Nc2nnc(SCc3cc(=O)n4cc(C)ccc4n3)s2)cc1,10.5%[57 µM],·,·,-6.8%,12.1%,·
CCOC(=O)C1CCN(C(c2ccccc2)c2c(O)cc(C)n(Cc3ccco3)c2=O)CC1 (configuration not stated),39.9%[57 µM],·,·,-11.4%,-19.1%,·
COc1cc(OC)cc(C(=O)Nc2ccc(Nc3ccccc3)cc2)c1,-25.6%,·,-22.5%,?,25.1µM*,-7.9
N#Cc1c(NC(=O)COC(=O)c2nccnc2N)sc2c1CCCC2,0.3%,·,-16.1%,25.1µM*,79.4µM*,?
O=C(CSc1ncccn1)N/N=C/c1cccc(OC2CSC2)c1,23.5%,3.7%,3.7%,-12.9%,?,-0.5
CCOc1ccc(CC(=N)C2=C(O)CC(C)(C)CC2=O)cc1OCC,33.7%,4.0%,6.3%,9.4%,6.5%,0.6
COc1ccc(/C=C2\SC(c3ccc(C)cc3)=NC2=O)cc1OC,20µM*,-17.8%,10.6%,28.2µM*,-18.6%,·
O=C(NCc1cccc(Cl)c1)c1cccn1-c1nnc(N2CCCC2)s1,13.9%,·,·,-20.5%,-8.6%,·
Oc1ccc(N2CCN(Cc3ccc(OCCCN4CCCCC4)cc3)CC2)cc1,39.8µM*,-18.5%,-12.3%,50.1µM*,10µM*,-10.4
Cn1c(=O)c2cc(C(=O)N3CCN(c4cccc(C(F)(F)F)c4)CC3)sc2c2ccccc21,3.6%,·,·,-23.3%,·,·
CCC(=O)N(CCC(c1ccco1)C(C)C)Cc1ccccc1 (configuration not stated),0.0%,-12.9%,8.8%,79.4µM*,4.2%,-2.9
CC(=O)c1cccc(Oc2cc(NN3CCCCC3)c([N+](=O)[O-])cc2[N+](=O)[O-])c1,-12.0%,·,-24.6%,?,?,4.4
c1ccc(Nc2ccccn2)cc1,?,6.8%,·,22.4µM*,1.3%,-10.9
